Two compounds from PubChem BioAssay (NCATS) can be followed below.

Inconclusive results are not listed. A call without a number means that no potency is given here. Unmarked numbers belong to inactive results. The source made the active and inactive calls. Calls come from the whole dose curve; as a rule, active = well fitted inhibition curve with a large enough effect; inconclusive = small, poorly fitted or top-dose-only effect; inactive = flat fitted curve, though single readings scatter.

This assay has as its system Zika virus NS2B-NS3 protease. The assay is described as follows: Primary screen GU AMC qHTS for Zika virus inhibitors (AID 1347154). Note: nearly all actives have a fitted effect of over 70% in size. In short, it runs like this:
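Unlinked Zika NS2B hydrophilic domain/NS3 protease domain noncovalent complex (25 nM final) in 10 mM Tris-HCl pH 8.0, 0.01% Tween 20, with AMC peptide substrate. Fluorescence (ex 340, em 450 nm) change over 15 min, room temperature; percent inhibition fitted to 4-parameter Hill equation.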
Background: In qHTS, concentration-response curves come from the screen itself.

Consider `CCCCCCCCCCCCCCCCOCC(CO)OC(C)=O` (configuration not stated), for which the activity change, negative = inhibition was 15.1% [at 6.83 µM].
As to `OCC(O)COc1cccc2ccccc12` (configuration not stated), the Potency result is “inactive”.
